# The list is not random: actives were taken first. Their share in the collection is about 4.2%.
# RecA intein inh: inhibitors of M. tuberculosis RecA intein splicing | 0.75% of 290,000 active | AID 2221 | inhibition, % (test concentration not listed) | cell-free RecA intein splicing, fluorescence | P9WHJ3; in the data active = inhibition above about 30%; inconclusive = no clear call, values can overlap the other calls;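 also: 0% = vehicle wells and 100% = reference inhibitor control wells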
# GDH-TPI counter: inhibits GDH-TPI coupling enzymes, artifact for Mtb FBA screen. GDH-TPI coupled enzyme counterscreen, NADH absorbance. inhibition, % at 4.8 µM. 1.2% of 360,000 active. AID 588335;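 also: 0% = DMSO wells and 100% = wells lacking the enzyme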
# FBA Mtb inh: inhibits M. tuberculosis FBA enzyme. purified M. tuberculosis FBA, fluorescence read-out. AID 588726. inhibition, % at 1 µM. 2.3% of 360,000 active. P9WQA3; in the data active = inhibition above about 27%;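 also: 0% = vehicle and 100% = reference inhibitor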
# Target sequence (P9WQA3 whole entry, looked up): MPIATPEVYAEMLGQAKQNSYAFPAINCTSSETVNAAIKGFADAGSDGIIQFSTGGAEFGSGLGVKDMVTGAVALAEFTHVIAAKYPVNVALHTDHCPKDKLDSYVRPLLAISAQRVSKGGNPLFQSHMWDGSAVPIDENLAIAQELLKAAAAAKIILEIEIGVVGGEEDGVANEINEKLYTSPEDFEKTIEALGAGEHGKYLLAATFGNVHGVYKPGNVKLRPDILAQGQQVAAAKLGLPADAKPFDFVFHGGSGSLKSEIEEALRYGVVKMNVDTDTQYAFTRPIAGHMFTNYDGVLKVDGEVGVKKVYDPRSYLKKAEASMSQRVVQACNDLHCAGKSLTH
# Mtb bLac sens: beta-lactam sensitization of Mtb H37Rv; M. tuberculosis H37Rv growth with meropenem, percent inhibition; inhibition, % at 25 µM; 0.27% of 330,000 active; call rule not given here;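 also: growth measured after seven days incubation then overnight dye step; 0% = bacteria only wells and 100% = bacteria with antibiotic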
# CCHFV vOTU inh: CCHFV vOTU protease inhibition; Pep-AMC fluorescence; AID 651958; 0.55% of 370,000 active; inhibition, % at 11.5 µM; also: 0% = vehicle wells with enzyme and 100% = no enzyme wells
# * marks the source's active call; other numbers are inactive results; ? = inconclusive; / = no result shown; + = active, no number. Rule as the data show it, unless noted: active = inhibition above about 30%; inactive = the rest.
SMILES,RecA intein inh,GDH-TPI counter,FBA Mtb inh,Mtb bLac sens,CCHFV vOTU inh
CCc1ccc(OCc2cccc(C(=O)N/N=C\c3cnn(C)c3C)c2)cc1,-5,15,4,/,8
COc1cccc(-c2c(C(=O)N/N=C/c3ccc(C)o3)nnn2-c2nonc2N)c1,0,47*,-1,16,16
O=C(/C=C/c1ccc(OC(F)F)cc1)Nc1cccc(S(=O)(=O)NC2=NCCCCC2)c1,6,1,-1,-2,7
Cc1ccc2nc(C)c(C(=O)N/N=C/c3cccs3)cc2c1,-3,18,-1,-5,13
Cc1cc(C)cc(NC(=O)OC2CCC23CCCCC3)c1 (configuration not stated),/,/,/,/,6
CC(C)(C)c1ccc(S(=O)(=O)N2CCC(C(=O)NCCC3=CCCCC3)CC2)cc1,/,/,/,/,16
Cc1nc2c(C)cccc2cc1C(=O)N/N=C/c1ccc(N(C)C)cc1,0,51*,3,-6,16
CCOC(=O)c1csc(NC(=O)C2CCCN(S(=O)(=O)c3ccc(C)cc3)C2)n1 (configuration not stated),/,/,/,/,0
CC(C)=CCCC1=CC[C@H]2[C@@H](C1)C(C(C)C)=CC(=O)[C@@]2(C)O,/,/,/,/,17
CCCCN(C)C(=O)CNc1nnnn1-c1ccccc1,/,/,/,/,0
CN(C)C=Nc1ncc2c3ccccc3n(CCN(C)C)c2c1C#N,0,33*,7,9,-6
Cc1cc([N+](=O)[O-])nn1CCCC(=O)Nc1cc(Oc2ccccc2)cc([N+](=O)[O-])c1,5,6,-4,99,8
CCS(=O)(=O)Nc1ccc(C2=NN(C(=O)c3ccco3)C(c3ccc(Cl)o3)C2)cc1 (configuration not stated),/,50*,5,3,-11
O=C(Cn1cnc2ccccc2c1=O)N1CCN(C(=O)C2CCCO2)CC1 (configuration not stated),/,/,/,/,-5
COc1cc2c(c(OC)c1OC)C1(CCCCC1)CC2NC(=O)c1ccncc1 (configuration not stated),/,/,/,/,6
CCN(CC)Cc1c(O)ccc2c(=O)c(-c3ccc4c(c3)OCCO4)coc12,-1,31*,23,-2,-28
O=C(c1cnc2sccn2c1=O)N(Cc1ccccc1)c1ccccn1,-3,33*,0,-2,15
Cc1ccc(S(=O)(=O)NCC(=O)N2CCN(c3ccccn3)CC2)s1,/,/,/,/,2
COc1cc(NC(=O)C2CCCN(S(=O)(=O)c3ccccc3[N+](=O)[O-])C2)cc(OC)c1 (configuration not stated),/,/,/,/,8
COc1ccc(C#Cc2c(-c3ccccc3)n(-c3ccccc3)c3ccc(CO)cc23)cc1,/,33*,113*,2,-23
O=C(NCCc1c[nH]c2ccccc12)OCc1cn(Cc2ccc(C(F)(F)F)cc2)nn1,/,/,/,/,10
O=C(O)c1ccc(/C=N\Nc2ccccn2)cc1,6,54*,-3,-3,12
CC(=O)N(C)C1=C(N2CCOCC2)C(=O)c2ccccc2C1=O,32*,11,-9,64,/
Cc1c(C#N)c(O)[nH]c(=O)c1N=Nc1ccc(S(N)(=O)=O)cc1,-2,3,-24,13,25
CCOC(=O)[C@]12CCCC3=C1N(CCC3)C(=O)[C@@H](CC(=O)NCCc1ccccc1OC)C2,/,/,/,/,-17
SMILES,RecA intein inh,GDH-TPI counter,FBA Mtb inh,Mtb bLac sens,CCHFV vOTU inh
N#C/C(=C/Nc1ccccc1C(=O)O)C(N)=O,-2,68*,-5,10,13
C=CCn1c(N2CCCC2)nc2c1c(=O)n(C)c(=O)n2C,0,-14,-3,3,1
Cc1cc(NS(=O)(=O)c2ccc(NC(=O)CSc3nnc(SCc4ccc(Cl)cc4)s3)cc2)nc(C)n1,/,/,/,/,6
Cc1ccc(-n2c(=O)c(C#N)cc3c(=O)n4ccccc4nc32)cc1,-95,3,149*,9,-80
COc1ccc2c(c1)CN1C(=O)N(CCc3ccccc3)S(=O)(=O)CC21 (configuration not stated),/,/,/,/,0
O=[N+]([O-])c1ccc(O)c(C2=NNC(c3ccccc3F)C2)c1 (configuration not stated),1,36*,8,-2,-11
COCCNC(=S)NCCCNc1nc2cc3c(cc2cc1C#N)OCO3,-267,5,180*,5,-139
Cc1ccc(CNc2cnccn2)cc1,0,6,74*,-3,-30
CCc1cc(=O)oc2c(CNCc3c(F)cccc3Cl)c(O)ccc12,-69,11,+,1,-363
O=C(O)CCn1cc(/C=C\C(=O)c2ccc(Cl)cc2)c(-c2cccc(Br)c2)n1,4,38*,1,0,8
COc1ccc(NS(=O)(=O)c2cccc(C(=O)N/N=C/c3cccs3)c2)cc1,-4,23,1,-1,-4

# High-throughput results deposited in PubChem by several laboratories.
